Most compounds without a hit are left out; they make up all but 0.28% or so of the library.
PGK inhibitor: T. brucei PGK inhibition; hit rate 0.043% among 380,000; AID 602233; Potency, µM (doses to about 57.5 µM), most hits filed as inhibitors; PGK/GAPDH coupled, Kinase-Glo luminescence, 60 min; also: nearly all actives have a fitted effect of over 60% in size
Target sequence (P07378 whole entry, looked up): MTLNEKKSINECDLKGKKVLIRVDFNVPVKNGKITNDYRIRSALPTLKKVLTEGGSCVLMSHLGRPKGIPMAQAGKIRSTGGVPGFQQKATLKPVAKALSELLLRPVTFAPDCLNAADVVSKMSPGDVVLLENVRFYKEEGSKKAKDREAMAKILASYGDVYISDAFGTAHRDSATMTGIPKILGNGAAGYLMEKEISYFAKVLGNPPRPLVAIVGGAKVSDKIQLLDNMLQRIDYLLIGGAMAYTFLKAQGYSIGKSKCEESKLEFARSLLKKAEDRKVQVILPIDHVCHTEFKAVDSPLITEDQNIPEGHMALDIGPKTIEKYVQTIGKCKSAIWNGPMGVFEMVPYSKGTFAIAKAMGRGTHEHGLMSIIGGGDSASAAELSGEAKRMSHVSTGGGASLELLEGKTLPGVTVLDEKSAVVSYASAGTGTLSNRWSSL
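Luminescent ATP detection (Kinase-Glo Plus) follows a 60-minute room-temperature incubation, with wells lacking PGK as controls. Buffer: 100 mM TEA (pH 7.6), 5 mM MgCl2, 0.01% Tween-20. Coupling enzyme GAPDH (100 nM final) supplies unstable 1,3-BPG in-well.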
Tb PFK inh-1: blocks T. brucei phosphofructokinase | T. brucei PFK, ADP-Glo luminescence | hit rate 0.17% among 330,000 | Potency, µM (titrated, usually from 57.5 µM), hits mostly inhibitors | O15648 | AID 485367; also: nearly all actives have a fitted effect of over 60% in size
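Luminescent ADP detection (ADP-Glo, two-step: ATP depletion then ADP-to-ATP conversion for luciferase) reported PFK activity after 45 min room-temperature reaction of 1.25 nM enzyme with 0.5 mM F6P and 0.1 mM ATP at pH 8.0.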
USP2a block: blocks human ubiquitin-specific protease USP2a; O75604; USP2 core, Ub-CHOP2 coupled fluorogenic reporter, 485/531; Potency, µM (series often up to 38.3 µM), usual class: inhibitors; hit rate 0.01% among 330,000; AID 463254
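USP2 core (10nM final) preincubated 30min RT with compound in 20mM Tris-HCl pH 8.0, 2mM CaCl2, 2mM beta-mercaptoethanol, 0.05% CHAPS; 25nM Ub-CHOP2 plus 25nM reporter substrate added, fluorescence (Ex485/Em531) read after 60min.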
Pin1 inhibitor: blocks the human prolyl isomerase Pin1; Pin1 FP peptide displacement, HiFluor488, 10 min; AID 504891; Potency, µM (highest dose often 115 µM), actives largely listed as inhibitors; hit rate 0.009% among 390,000; active = well fitted inhibition curve with a large enough effect in the polarisation, with a control signal flat, not every such curve was filed as active; inconclusive = small, poorly fitted or top-dose-only effect, or effect the other way, or a change in a side signal; inactive = no such curve, though single readings can be large or run the other way; the % refers to the polarisation
Target sequence (Q13526 whole entry, looked up): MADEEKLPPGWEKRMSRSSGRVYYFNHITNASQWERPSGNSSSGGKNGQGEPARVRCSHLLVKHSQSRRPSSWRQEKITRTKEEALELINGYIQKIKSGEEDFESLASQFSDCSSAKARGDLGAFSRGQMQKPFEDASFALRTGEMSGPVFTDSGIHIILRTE
PI4K2A block: inhibitors of human PI4K2A; AID 1346378; purified PI4K2A, ADP-Glo luminescence, 1 h; active compounds read low; activity change, negative = inhibition, % at 76.9 µM; hit rate 0.13% among 420,000; in the data active = activity change below about -50%; inconclusive = mostly about -30% to -49%
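Compounds are screened against recombinant PI4K2A using PI as substrate and ATP, the latter dispensed at 300 microM. Reactions run one hour at ambient temperature before ADP-Glo detection; full inhibition defined by wells lacking enzyme.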
Tb PFK KinaseGlo: orthogonal confirmation of T. brucei phosphofructokinase inhibitors. shares compounds with Tb PFK inh-1. Tb PFK enzyme, ATP depletion, Kinase-Glo Plus luminescence. Potency, µM (highest dose often 57.5 µM). hit rate 47% among 1,100. AID 504636; calls by dose curve; also: nearly all actives have a fitted effect of over 60% in size
Tb PFK inh-2: T. brucei PFK enzyme inhibition, hit validation; shares compounds with Tb PFK inh-1; purified T. brucei PFK, ADP-Glo luminescence, 45 min; Potency, µM (series often up to 57.5 µM), hits mostly inhibitors; hit rate 41% among 1,100; also: nearly all actives have a fitted effect of over 60% in size
Numbers stand for hits; n = inactive; u = inconclusive; x = not tested or not shown. Unless noted, calls follow the shape of the dose curve; as a rule, active = well fitted curve in the direction sought with a large enough effect; inconclusive = small, poorly fitted or top-dose-only effect, or another doubt; inactive = no such curve, though single readings can be large; an effect the other way counts as inactive or inconclusive.

SMILES	PGK inhibitor	Tb PFK inh-1	USP2a block	Pin1 inhibitor	PI4K2A block	Tb PFK KinaseGlo	Tb PFK inh-2
C=C(C)C(=O)Nc1cccc(C2=NOC3(C2)C[C@H](C(N)=O)N(C(=O)c2ccccc2C(=O)c2ccccc2)C3)c1 (stereo partly specified)	u	11µM	n	u	n	0.67µM	0.85µM
CCc1nn2c(=O)cc(N3C(C)CNCC3C)nc2s1 (stereo unspecified)	x	x	x	n	x	x	x
COCCn1c(SCCN2CCOCC2)nc2c1c(=O)[nH]c(=O)n2C	n	u	n	n	n	21µM	34µM
O=C(O)c1cccc(-n2sc3ccccc3c2=O)c1	n	6.01µM	n	n	n	15.1µM	16.9µM
CCN(CC)S(=O)(=O)c1cc([N+](=O)[O-])ccc1NNC(=O)Nc1ccc(Cl)c(Cl)c1	n	u	n	n	n	n	n
Cc1cccc(NC(=O)Cn2nc([N+](=O)[O-])c(Br)c2C)n1	n	17µM	n	n	n	12µM	21µM
O=[N+]([O-])c1ccc(CSc2nnc(Cc3ccccc3)o2)cc1	n	n	n	n	n	x	x
Cn1c(Oc2ccccc2NCc2cc(Br)ccc2O)cc(=O)n(C)c1=O	n	u	n	n	n	19µM	13µM
O=c1c2ccccc2nc2n1CCC2	u	u	n	n	n	27µM	17µM
O=CN/C=C/c1cc(O)ccc1O	n	30µM	n	u	n	x	x
CCCS(=O)(=O)N1CCN(Cc2ccc([N+](=O)[O-])cc2)CC1	n	n	n	n	n	x	x
Cc1ccnc(NS(=O)(=O)c2ccc(NC(=O)Cc3ccc(F)cc3)cc2)n1	n	n	n	n	n	x	x
N=c1ccn(Cc2cccc(Cl)c2)cc1	n	7.6µM	n	n	n	u	19µM
COC(=O)NCc1ccc(CNC(=O)OC)cc1	n	n	n	n	n	x	x
Cc1cccc(N2CCN(C(=O)Cn3sc4nc(C)cc(C)c4c3=O)CC2C)c1 (stereo unspecified)	n	15µM	n	n	n	n	n
O=C(N/N=C\c1ccc(Br)o1)C1COc2ccccc2O1 (stereo unspecified)	n	u	n	n	n	x	x
Oc1cc2c(cc1O)[C@@H](c1ccccc1)CNCC2	n	12µM	n	n	n	1.9µM	4.8µM
Cc1ccc(C(=O)CSc2nnc(CNc3ccc(F)cc3)o2)cc1	n	17µM	n	n	n	u	24µM
Cc1nc(CN(C)c2ncnc3cc(-c4ccc5c(c4)OCO5)ccc23)cs1	x	x	x	n	x	x	x
CC1(C)OC(=O)C(=Cc2ccc(-c3ccc(S(N)(=O)=O)cc3)o2)C(=O)O1	n	u	n	n	n	n	u
O=c1cc(-c2ccc(O)c(O)c2)oc2cc(O)cc(O)c12	u	u	n	u	n	n	u
O=[N+]([O-])c1cc2c(cc1Br)CCN2	n	3.38µM	n	n	n	4.26µM	6.01µM
N#Cc1sc(NCc2ccccc2)nc1Cl	n	19µM	n	n	n	11µM	27µM
Cc1ccc(-c2cnc(N3CCC(C(N)=O)CC3)s2)cc1	x	x	x	n	x	x	x
O=C(Nc1nnc(-c2ccccc2)s1)c1ccccc1O	n	u	n	n	n	n	u
SMILES	PGK inhibitor	Tb PFK inh-1	USP2a block	Pin1 inhibitor	PI4K2A block	Tb PFK KinaseGlo	Tb PFK inh-2
Cc1ccnc(NS(=O)(=O)c2ccc(NC(=O)Cc3ccc(Br)cc3)cc2)n1	n	u	n	n	n	21µM	u
O=C(c1ccccc1)c1cc2ccc(O)cc2oc1=O	u	n	n	n	-87	x	x
COc1cc(N/N=C/c2ccccc2O)ncn1	n	n	n	n	n	x	x
CCCCN(CCCC)S(=O)(=O)c1ccc(NC(=O)c2ccc([N+](=O)[O-])cc2Cl)cc1	n	n	n	n	n	x	x
Cc1ccc(-n2sc3ccccc3c2=O)cc1S(=O)(=O)N1CCCCC1	n	13.5µM	n	n	u	u	6.75µM
O=C(NCCc1ccncc1)c1ccc2nc(Cc3cccc(Cl)c3)oc2c1	n	n	n	n	n	x	x
Nc1nc(SCC(=O)c2ccc(F)cc2)n[nH]1	n	n	n	n	n	x	x
Cc1ccc(N2CCN(S(=O)(=O)c3ccc4c(c3)CC(=O)N4)CC2)cc1	x	x	x	n	x	x	x
Cc1cccnc1NC(=S)Nc1ccc(Cl)c(Cl)c1	n	13µM	n	n	n	u	u
Cc1cc(C)cc(N2C(=O)NC(=O)/C(=C\C=C\c3ccco3)C2=O)c1	n	u	n	u	n	11µM	21µM
O=C(Cc1ccc(F)cc1)N/N=C/c1ccc(-c2ccc(Cl)c(C(=O)O)c2)o1	n	u	n	n	n	u	u
Fc1ccc(CCNCc2ccc(Cl)c(Cl)c2)cc1	x	u	n	n	n	15.1µM	26.9µM
O=C(COc1ccccc1[N+](=O)[O-])N/N=C/c1ccc(O)c([N+](=O)[O-])c1	n	u	n	u	n	n	u
O=S(=O)(c1ccc2c(c1)OCCO2)N1CCN(S(=O)(=O)c2ccccc2Cl)CC1	x	x	x	n	x	x	x
O=S(=O)(c1ccc(C(F)(F)F)cc1)N1CCN(S(=O)(=O)c2ccc3c(c2)OCCO3)CC1	x	x	x	n	x	x	x
O=c1c2ccccc2sn1-c1ccccc1F	n	x	x	x	n	x	x
Nc1c(C(=O)NC2CC2)sc2nc3c(c(-c4ccco4)c12)CC/C3=C/c1ccco1	u	6.7µM	22µM	x	-74	u	u
Cc1nc(SCc2ccc(O)c([N+](=O)[O-])c2)c([N+](=O)[O-])[nH]1	n	u	n	n	n	n	n
CCCCNC(=S)NCCCN(Cc1ccc(Cl)c(Cl)c1)c1ccc(Br)cn1	x	x	x	n	x	x	x
COc1ccc(C2Nc3ccccc3C(=O)N2Cc2ccccc2)cc1COc1cccc(Cl)c1 (stereo unspecified)	x	x	x	n	x	x	x
COc1ccccc1NS(=O)(=O)c1cc(NC(=O)c2sccc2C)ccc1N1CCCC1	n	u	n	n	n	12µM	23.9µM
O=C(N/N=C\c1ccc[nH]1)C1COc2ccccc2O1 (stereo unspecified)	n	23.9µM	n	n	n	9.53µM	19µM
Cc1ccc(NS(=O)(=O)c2cc3c(cc2Cl)CCC(=O)N3)cc1C	x	x	x	n	x	x	x
O=C(NNc1ccccc1[N+](=O)[O-])Nc1ccccc1	n	n	n	n	n	x	x
CCOC(=O)c1ccc(N2N=C(C)/C(=C/C=C/c3ccco3)C2=O)cc1	n	n	n	n	n	x	x
